Only some compounds are listed: those with a hit (about 10% of all), similar ones and a draw of the others.
BAZ2B block: BAZ2B (human) inhibition | 4.4% of 360,000 active | Q9UIF8 | AID 504333 | Potency, µM (doses to about 114 µM), for the others: at the highest dose activity change, negative = inhibition, hits mostly inhibitors | AlphaScreen BAZ2B-H3K14Ac peptide displacement; note: potency is the fitted concentration of half-maximal effect; % is set by controls: 0 for no effect and ±100 for the full control effect; nearly all actives have a fitted effect of over 60% in size
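BAZ2B 50 nM plus b-H3(5-23)K14Ac 50 nM, PBS pH 7.4/0.01% Tween-20, 30 min RT; compound added (max 110 uM), 30 min RT; streptavidin donor/Ni-chelate acceptor beads 10 ug/mL final, 20 min dark; AlphaScreen read.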
Six1-Eya2 inh: blocks human Six1 binding to Eya2; Q15475+O00167; AlphaScreen GST-Six1/His-Eya2 binding, biochemical; active compounds read low; activity change, % (no concentration beside the values); 0.56% of 360,000 active; AID 651725; in the data active = activity change below about -65%; inconclusive = mostly about -30% to -63%; note: % is set by controls: 0 for no effect and ±100 for the full control effect
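Compounds are tested against tagged Six1 and Eya2 proteins bridged by glutathione donor and nickel acceptor beads; after a one-hour incubation at 37 °C without light, AlphaScreen emission is recorded.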
JMJD2A Tudor inh: JMJD2A Tudor domain (human) inhibition | AlphaScreen JMJD2A-Tudor / H3K4me3 peptide binding | Potency, µM (titrated, usually from 114 µM), for the others: at the highest dose activity change, negative = inhibition, hits mostly inhibitors | 4.4% of 390,000 active | AID 504339; note: potency is the fitted concentration of half-maximal effect; % is set by controls: 0 for no effect and ±100 for the full control effect; nearly all actives have a fitted effect of over 50% in size
G9a inh: blocks human histone lysine methyltransferase G9a | Q96KQ7 | G9a H3K9 monomethylation, AlphaScreen, 2 h | Potency, µM (series often up to 102 µM), for inactives: at the top dose activity, negative = inhibition, actives largely listed as inhibitors | 8.8% of 350,000 active | AID 504332; note: potency is the fitted concentration of half-maximal effect; % is set by controls: 0 for no effect and ±100 for the full control effect; nearly all actives have a fitted effect of over 75% in size
Target sequence (Q96KQ7 913-1193 limits assumed): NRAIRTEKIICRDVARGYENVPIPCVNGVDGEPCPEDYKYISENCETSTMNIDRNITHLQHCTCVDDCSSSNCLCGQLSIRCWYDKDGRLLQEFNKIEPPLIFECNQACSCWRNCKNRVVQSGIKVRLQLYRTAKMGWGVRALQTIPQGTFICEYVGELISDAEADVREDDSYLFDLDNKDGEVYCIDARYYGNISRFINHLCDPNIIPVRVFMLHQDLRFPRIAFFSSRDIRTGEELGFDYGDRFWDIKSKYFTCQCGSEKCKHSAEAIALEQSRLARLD
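AlphaScreen detection with an anti-monomethyl H3K9 antibody quantified product after a 2 h room-temperature reaction containing 500 nM biotinylated H3K9 peptide, 20 µM SAM and 20 nM enzyme, which had been preincubated 15 min with compound.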
HP1b binding inh: HP1-beta chromodomain-methylated histone interaction inhibition. P83916. 0.56% of 390,000 active. Potency, µM (series often up to 114 µM), without a hit: at the highest dose activity change, negative = inhibition, most hits filed as inhibitors. AlphaScreen HP1-beta / biotin-H3K9me3 peptide binding; note: potency is the fitted concentration of half-maximal effect; nearly all actives have a fitted effect of over 70% in size
Target sequence (P83916 whole entry, looked up): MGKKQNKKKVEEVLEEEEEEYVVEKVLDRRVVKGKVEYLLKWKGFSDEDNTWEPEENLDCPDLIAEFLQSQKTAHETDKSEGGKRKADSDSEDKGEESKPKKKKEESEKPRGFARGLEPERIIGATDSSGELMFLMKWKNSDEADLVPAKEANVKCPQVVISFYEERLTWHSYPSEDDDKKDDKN
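HP1-beta protein (50 nM final) preincubated 30 min at room temperature with biotinylated H3(1-18)K9me3 peptide (50 nM) in PBS pH 7.4, 0.01% Tween-20, then compound added for 30 min. AlphaScreen streptavidin donor/nickel chelate acceptor beads (10 ug/mL final), 30 min dark, luminescence read.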
CtBP-E1A blk: CtBP/E1A binding inhibition | 0.49% of 340,000 active | AID 651724 | AlphaScreen GST-E1A/His-CtBP binding, 1536-well; active compounds read low | activity change, % (concentration not given with the values); in the data active = activity change below about -65%; inconclusive = mostly about -30% to -63%; note: % is set by controls: 0 for no effect and ±100 for the full control effect
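Steps: dispense buffer (Tris pH 8.0, NaCl 300 mM, TCEP 1 mM, BSA, Tween 20); add 5X protein mix (GST-E1A, His-CtBP, 125 nM each); pin 23 nL compound; 2 h at 37 °C, dark; add 5X beads (50 ug/mL); 1 h; read.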
An asterisk follows results filed as active; ? = inconclusive; . = no result shown; [ ] = another dose, or the depositor's remark. Unless noted, calls come from the whole dose curve; as a rule, active = well fitted inhibition curve with a large enough effect; inconclusive = small, poorly fitted or top-dose-only effect; inactive = no such curve, though single readings can be large or run the other way.

SMILES	BAZ2B block	Six1-Eya2 inh	JMJD2A Tudor inh	G9a inh	HP1b binding inh	CtBP-E1A blk
CCc1ccc2c(c1)Sc1ccccc1CC2N1CCN(C)CC1 (centres undefined)	.	-4	-35%	.	-9%	.
N=C1N(c2ccccc2)C(=S)C(=Nc2ccccc2)N1c1ccccc1	.	-18	25µM*	.	45µM*	1
CCOc1ccc(C(=O)NCCS(=O)(=O)N2CCN(c3ccccc3F)CC2)cc1OCC	7%	.	-1%	1%[59 µM]	20%[57 µM]	.
Nn1c(Cc2ccccc2)nnc1Cc1ccccc1	.	-6	0%	.	10%[57 µM]	0
COc1ccccc1Nc1ccc2c(O)cc(S(=O)(=O)O)cc2c1	.	-79*	20µM*	.	22µM*	-88*
COc1ccc(OC)c(/C=C2\SC(N3CCCC(C)C3)=NC2=O)c1 (centres undefined)	-4%	-6	8%	28µM*	46%	0
COc1ccccc1N1CCN(C(=O)c2cc3ccc4ccc(C)[nH]c4c3n2)CC1	-25%[57.1 µM]	.	?	?	2%	.
CC(=O)Nc1ccc(SCC(=O)Nc2sccc2C#N)cc1	-12%	15	-9%	?	15%	-8
CCOC(=O)c1ccc(NC(=O)CS(=O)(=O)Cc2nc(-c3ccc(C)cc3)oc2C)cc1	-4%	.	-11%	-25%[59 µM]	22%	.
CC(C)(CC(=O)O)CC(=O)Nc1ccc2c(c1)ncn2CCc1ccccc1	2%	3	3%	-12%	43%	1
CC1=C(C(=O)Nc2c(C)cc(C)cc2C)C2(CCN(C(C)C)CC2)OC1=O	-12%	.	2%	-21%[59 µM]	37%	.
Cc1ccc2nc(N/N=C\c3ccc([N+](=O)[O-])o3)nc(-c3ccccc3)c2c1	-31%	-16	-16%	-9%	14%	0
O=C(CSc1cccc[n+]1[O-])c1cccs1	-12%	3	-9%	18µM*	15%	4
Fc1ccccc1/C=C1\CCCC2=C1Nc1nnnn1C2c1ccccc1F (centres undefined)	-4%	0	-25%	50µM*	23%	5
CC(C)(C)n1nnnc1C(c1ccccc1)N1CCN(c2ccc(F)cc2)CC1 (centres undefined)	.	1	.	.	.	1
Cc1ccc(S(=O)(=O)N2CCN(c3nc(-c4cncs4)nc4ccccc34)CC2)cc1	.	.	3%	.	40%	.
Cc1ccc(N2C(=O)C3C4C=CC(C4)C3C2=O)cc1C (centres undefined)	2%	6	-1%	2%	13%	-2
Cn1cccc1/C=N/N1CCN(Cc2ccccc2)CC1	50µM*	-19	?	25µM*	?	.
Cc1cccc(NC(=O)CN2C(=O)C3(SCC(=O)N3c3ccccc3)c3ccccc32)c1 (centres undefined)	1%[57.1 µM]	.	-27%	-21%[59 µM]	-2%	.
CC(C)C(=O)NC(=S)Nc1nnn(C)n1	56µM*	3	1.1µM*	8.9µM*	?	4
COc1ccc(C=C(C(C)=O)C(=O)c2ccccc2)cc1	.	-1	.	.	.	2
Cc1ccccc1OCCSc1nnc(-c2ccc([N+](=O)[O-])cc2)o1	?	.	?	-12%[59 µM]	?	.
Cc1ccc(-c2nn(-c3ccccc3)cc2C(=O)N2CCN(C3CCS(=O)(=O)C3)CC2)cc1 (centres undefined)	7%	3	-4%	7.1µM*	30%	1
COc1ccc(NC(=O)CC2C(=O)N(c3ccc(OC)cc3)C(=O)N2CCC2=CCCCC2)cc1 (centres undefined)	-5%	.	-16%	16%[59 µM]	17%	.
COc1ccc(-c2nc3ccccc3n2Cc2ccc(C)cc2)cc1	?	-10	11%	6%[59 µM]	39%	-23
SMILES	BAZ2B block	Six1-Eya2 inh	JMJD2A Tudor inh	G9a inh	HP1b binding inh	CtBP-E1A blk
COc1ccc(CCNC(=O)c2cc3c(=O)[nH]c4ccc(C)cc4c3s2)cc1OC	-8%	.	-18%	0%[59 µM]	9%	.
CC(=N)c1c(O)c2ccccc2oc1=O	-18%	-16	-8%	5%	19%	-3
CCOc1ccc(NS(=O)(=O)c2ccc(C(=O)N(C)Cc3cccc(OC)c3OC)cc2)cc1	-27%	-9	89µM*	18%	-6%	0
Nc1ccccc1NC1CCCCC1	32µM*	-19	56µM*	50µM*	?	-27
COc1ccccc1N1CCN(C(=O)c2ccc3[nH]c4c(c3c2)CCCC4)CC1	45µM*	-30	50µM*	?	?	-26
CCOC(=O)c1[nH]c2ccc(Br)cc2c1NC(=O)CCN1CCCC(C)(C)C1	-3%	0	-4%	8.9µM*	10%	-20
Cc1ccc(NC2CCCN(C(=O)CCC3=NNC(=O)CC3)C2)cc1C (centres undefined)	-10%	9	-7%	.	23%	0
CN(CCCNC(=O)C1CCC(=O)N1Cc1ccccc1Cl)c1ccccc1 (centres undefined)	-33%	-5	-27%	12%	-3%	-10
CCc1cc(-c2n[nH]c(=S)n2-c2ccccc2C)cs1	-7%	-1	35µM*	1.8µM*	1%	4
Cc1ccsc1/C=N/N1CCN(Cc2ccccc2)CC1	?	-18	56µM*	32µM*	?	-15
Cc1ccccc1C(=O)N1c2ncnn2C2(CCCCC2)[C@@H]2CCCC[C@@H]21	-11%	.	-9%	-8%[59 µM]	43%	.
O=c1c(-c2ccccc2)nc2cnc(Nc3ccccc3)nc2n1Cc1cccs1	.	.	.	27%[0.501 µM]	.	.
Cc1cc(C(=O)COC(=O)/C=C/c2cccc(Br)c2)c(C)n1C	?	?	-27%	45µM*	?	-66*
O=C(O)c1ccccc1C(=O)Nc1n[nH]c(=S)s1	32µM*	0	13µM*	1.4µM*	28µM*	1
O=C(Nc1cccc(S(=O)(=O)N2CCCCC2)c1)c1ccc(OCC2CCCO2)cc1 (centres undefined)	.	-5	-13%	56µM*	23%	4
COc1cccc(/C=N/n2c(SC)nnc2-c2ccccc2)c1O	?	-6	-31%	8.9µM*	24%	-1
CCOC(=O)C1CCCN(c2c(C(=O)c3ccccc3)cnc3ccc(OC)cc23)C1 (centres undefined)	?	0	-32%	56µM*	39%	0
c1ccc(CCC2Cc3ccccc3N2)cc1 (centres undefined)	?	-12	56µM*	-1%[0.501 µM]	-10%	-6
Cc1ccc(C2/C(=C(/O)c3cnn(-c4ccccc4)c3C)C(=O)C(=O)N2CCN2CCOCC2)o1 (centres undefined)	79µM*	6	?	?	14%	2
Clc1ccc(N2CCN(Cc3cc4ccccn4n3)CC2)cc1	.	.	.	14%[59 µM]	.	.
O=C(c1cccc(F)c1)N1CCC2(CC1)CN(c1ccc(-c3ccccc3)cc1)C2	.	.	.	-22%[12.7 µM]	.	.
